# High-throughput results: PubChem BioAssay, several laboratories
# A3G deaminase = inhibitors of human APOBEC3G DNA deaminase. recombinant A3G, ssDNA deamination FAM/TAMRA fluorescence. 330,000 tested, 0.28% active. Q9HC16. inhibition, % at 20 µM;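 active = inhibition of at least 40% at 20 µM, with no more than 30% in the related APOBEC3A deaminase screen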;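 also: plate controls were DMSO wells with A3G for no effect and wells lacking A3G enzyme for full effect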
# PHOSPHO1 inh = PHOSPHO1 (human) inhibition; Q8TCT1; recombinant PHOSPHO1, absorbance phosphatase assay; inhibition, % at 13.3 µM; 290,000 tested, 1.1% active; AID 1565; in the data active = inhibition above about 60%
# Target sequence (Q8TCT1 whole entry, looked up): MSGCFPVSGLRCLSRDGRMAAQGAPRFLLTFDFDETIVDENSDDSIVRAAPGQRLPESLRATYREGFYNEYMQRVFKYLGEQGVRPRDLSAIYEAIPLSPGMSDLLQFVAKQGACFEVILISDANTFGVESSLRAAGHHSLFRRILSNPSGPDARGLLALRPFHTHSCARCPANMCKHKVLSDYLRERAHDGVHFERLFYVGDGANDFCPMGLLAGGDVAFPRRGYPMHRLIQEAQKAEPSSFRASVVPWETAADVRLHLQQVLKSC
# A3A deaminase = inhibitors of human APOBEC3A DNA deaminase. 330,000 tested, 0.41% active. P31941. recombinant A3A, FAM/TAMRA ssDNA deamination fluorescence. inhibition, % at 20 µM;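 active = at least 40% inhibition at 20 µM here, with at most 30% in a related deaminase screen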;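 also: plate controls were A3A with DMSO for no effect and wells lacking A3A enzyme for full effect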
# rCAG RNA binder = binds r(CAG) RNA repeats. r(CAG) RNA repeat, TO-PRO-1 dye displacement fluorescence. inhibition, % at 3 µM. 370,000 tested, 1.3% active;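 active = inhibition above the plate cutoff, the mean of all test compounds on that plate plus 3 SD, cut at about 35% in these data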;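 also: 0% = DMSO alone and 100% = 100 µM mitoxantrone as full dye displacement; higher means more dye released from RNA so lower well fluorescence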
# ALR H2O2 inh = blocks human ALR sulfhydryl oxidase activity; P55789; purified ALR, DTT oxidation, H2O2 HRP-luminol luminescence; inhibition, % (test concentration not listed); 290,000 tested, 3.8% active; AID 485317;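 active = mean replicate inhibition above about 79%, with every replicate also reaching it, limit read from the data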
# aDG glyco act = alpha-DG glycosylation activation | Pro5-aDG cells, alpha-DG glycosylation AlphaScreen (IIH6); 0% Pro5, 100% B10-LARGE cell signal | activation, % at 10 µM | 360,000 tested, 0.22% active | AID 624168;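 active = activation of at least 8% versus controls, or a plate z-score of at least 8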;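 also: Pro5 are CHO cells carrying HIG-tagged alpha-DG that lacks glycosylation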
# * = called active by the depositor; . = no result given. Sampled rows, rich in hits. Any-hit rate of the full collection: about 5.4%.
SMILES,A3G deaminase,PHOSPHO1 inh,A3A deaminase,rCAG RNA binder,ALR H2O2 inh,aDG glyco act
C[C@H]1COc2cc(N3CCSCC3)ccc2S(=O)(=O)N1C,.,.,.,2,.,.
CC(=O)N1C[C@@H](CN2C(=O)CCC2=O)[C@@H]2C[C@H]1c1ccccc1N2C,.,.,.,0,.,.
COc1ccccc1/C=C/C=N/n1c(-c2ccc(C)cc2)n[nH]c1=S,-1,86*,-1,23,3,0
O=[N+]([O-])c1cccc(S(=O)(=O)N/N=C/c2ccc(O)cc2)c1,-1,-3,0,0,93*,0
CC(=O)Nc1ccc(NC(=O)CSc2ncc(C(=O)Nc3ccccc3)c(=O)n2C)cc1,-6,.,-3,2,99*,0
Cc1sc2nc3c4ccccc4c(NCc4ccco4)nn3c(=O)c2c1C,12,24,2,20,98*,0
O=[N+]([O-])c1ccc(/C=C2\CCC(C3=CCCC3)=C2N2CCOCC2)cc1,-2,-4,-2,7,97*,0
CCn1c(SCc2cccc(F)c2)nc2c(c1=O)SCC2,-4,-11,-2,-5,97*,1
COc1ccc(Nc2nnc(SCC(=O)c3cc(C)n(CC4CCCO4)c3C)s2)cc1 (configuration not stated),-4,98*,0,3,-23,0
COc1ccc2nc(C)cc(Sc3nc4ccccc4s3)c2c1,-8,27,-2,3,99*,1
COc1ccc(-c2c(Cc3ccccc3)nc(NC(=O)c3ccccc3F)n2C)cc1,.,.,.,6,.,.
O=C1CSC(c2ccccc2)N1c1cccnc1 (configuration not stated),-1,33,2,0,93*,0
FC(F)(F)c1cccc(CNC(=S)Nc2ccccc2)c1,-2,62*,2,-2,-16,0
CCOc1ccc(NC(=O)CSc2nccn2C)cc1,-6,-1,-2,-2,99*,0
CCCCCn1cc(CCC(=O)Nc2ccc(N(C)c3ccccn3)cc2)c2ccccc21,.,.,.,12,.,.
CC(=O)C1=C(C)N(Cc2ccc(Cl)cc2)C(=S)NC1c1ccc(Cl)cc1 (configuration not stated),.,.,.,3,.,.
Cc1nc2sc(C(=O)NCc3nccs3)c(N)c2c(C)c1Cl,.,.,.,6,.,.
C[C@H]1CN(C(=O)OC(C)(C)C)CCN1c1ccc(N2CC[C@H](O)C2)c(C#N)c1,.,.,.,0,.,.
COC(=O)c1cc2c(c3c4cc(OC)ccc4n(C(=O)c4ccccc4)c13)C(=O)N(C1CCCCC1)C2,.,.,.,15,.,.
COc1ccc(OC)c(CN2C(=O)CN(S(C)(=O)=O)CC2(C)c2nnnn2C2CCCC2)c1 (configuration not stated),.,.,.,5,.,.
O=C(NCCOc1cccc(Cl)c1Cl)c1cc(-n2cnnc2)ccc1Cl,-6,39,-1,.,-5,0
CCCOc1ccc(CSC(=N)N)cc1C(=O)OC,-1,-48,1,3,99*,0
CCCC(NC(=O)CCc1c(C)c2cc3c4c(oc3c(C)c2oc1=O)CCCC4)C(=O)O (configuration not stated),-3,14,1,36*,68,0
CCc1ccc(N2CC(C(=O)N3CCN(c4ccccn4)CC3)CC2=O)cc1 (configuration not stated),-6,.,-2,-3,-4,0
CN1C(=O)/C(=C/c2cn(CC(=O)NCc3ccco3)c3ccccc23)NC1=S,13,16,8,16,97*,.
SMILES,A3G deaminase,PHOSPHO1 inh,A3A deaminase,rCAG RNA binder,ALR H2O2 inh,aDG glyco act
Nc1ccc2oc(=O)c(-c3ccccc3)cc2c1,-3,18,0,2,98*,0
COc1ccc(-c2nc3c(Cl)cc(C(F)(F)F)cn3c2Cc2ccccc2C(F)(F)F)cc1OC,.,.,.,7,.,0
CCCCCN1C=CC=C/C1=C\C=C(C#N)C#N,-7,-6,-8,-5,99*,0
CCN1C(=O)c2cccc3c(S(=O)(=O)Nc4ccc(O)c(C(=O)O)c4)ccc1c23,-3,20,1,30,98*,0
CCN(CC)c1nc2cc(OC)ccc2cc1C#N,-2,0,0,-3,17,0
NC(CSS(=O)(=O)O)=NCCC12CC3CC(CC(O)(C3)C1)C2,-1,-6,-2,-2,85*,0
Cc1nc(Nc2ccc(O)cc2)c2c3c(sc2n1)CCCC3,-7,39,2,.,98*,0
C[C@@H]1CN([C@@H](C)CO)C(=O)CCCn2cc(nn2)CO[C@H]1CN(C)C(=O)Nc1ccccc1F,.,.,.,1,.,.
